About 79,000 compounds went through this panel and 15% of them were active in at least one assay; those are over-represented in the sample as a whole. Activity calls are given as the source filed them. Rule as the data show it: active = growth inhibition above about 70%; inactive = the rest.
Assay: NCI Yeast Anticancer Drug Screen. Data for the sgs1 mgt1 strain (AID 161);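 also: 0% = growth of cultures given vehicle only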
Conditions: S. cerevisiae sgs1 mgt1 strain, at 50.0 µM, active compounds read high
How it was run: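 Test agents were incubated with a DNA-repair-mutant yeast strain. Growth was then read and compared against vehicle-treated controls.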

| SMILES | growth inhibition |
| --- | --- |
| CC(C)C(=O)C(F)(F)F | -21.3% (inactive) |
| COc1cc2c(cc1OC)-c1cc3cc(OC)c(OC)cc3c(C)[n+]1CC2 (tested in a mixture with another compound) | 11.9% (inactive) |
| O=C1NC(N2CCCCC2)=N/C1=C\c1ccco1 | 8.35% (inactive) |
| Cc1ccc(/C=C/c2ccc3ccccc3c2)cc1 | 9.05% (inactive) |
| CCCCCCCC/C=C/CCCCCCCC(=O)O | -20.6% (inactive) |
| CC(=O)Nc1ccc(O)c(C(=O)O)c1 | -8.55% (inactive) |
| CCCCCCCCCCN=C(N)CSSCC(N)=NCCCCCCCCCC | 97.1% (active) |
| O=[N+]([O-])c1ccccc1OC1OC(CO)C(O)C(O)C1O (centres undefined) | 14.2% (inactive) |
| Cc1ccc(S(=O)(=O)NNC(=O)c2cccnc2)cc1 | 1.35% (inactive) |
| COC1C=C(Br)C(=O)C(C)O1 (centres undefined) | -25.6% (inactive) |
| O=C(Nc1ccc(NC(=O)Nc2cc(C(F)(F)F)ccc2Oc2ccc(Cl)c(Cl)c2)cc1)Nc1cc(C(F)(F)F)ccc1Oc1ccc(Cl)c(Cl)c1 | -13.4% (inactive) |
| Clc1cccc[n+]1CCc1ccccc1 | 5.3% (inactive) |
| O=C(O)C12C3CCC(CC3)C1(C(=O)O)C1CCC2C1 (centres undefined) | -12.1% (inactive) |
| CN(C)CC(CN(C)C)C(=O)C(C)(C)C | 22.7% (inactive) |
| Cc1ccc(NC(=O)c2cc3cc(N=Nc4ccc(Br)cc4)ccc3oc2=O)cc1 | 12.4% (inactive) |
| O=C(NC(=S)Nc1cccc(Cl)c1)c1ccccc1 | 33.3% (inactive) |
| Oc1ccc(-c2csc(Nc3ccccn3)n2)cc1O | 99% (active) |
| CS(=O)(=O)N(CCC#N)c1ccc(C=O)cc1 | -7.4% (inactive) |
| N#CC1(C#N)CC1c1ccccc1 (centres undefined) | 6.75% (inactive) |
| c1ccc(N=C2N=c3ccccc3=C2c2c(Nc3ccccc3)[nH]c3ccccc23)cc1 | -4.35% (inactive) |
| COC(=O)CN(CC(=O)OC)C(C)=O | -0.05% (inactive) |
| CCCCC(=O)c1cc2ccccc2c2ccccc12 | 0.2% (inactive) |
| Cc1ccc(S(=O)(=O)NC2C(=O)c3ccccc3C(=O)C2n2ccnc2)cc1 (centres undefined) | 0.75% (inactive) |
| Cc1cn(CC(O)c2cc3ccccc3[nH]2)c(=O)[nH]c1=O (centres undefined) | -0.1% (inactive) |

Assay: NCI Yeast Anticancer Drug Screen. Data for the cln2 rad14 strain (AID 165);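 also: 0% = growth equal to vehicle treated cultures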
Conditions: S. cerevisiae cln2 rad14 strain, at 50.0 µM, active compounds read high
How it was run: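 cln2 rad14 yeast strain; compound exposure; growth inhibition read vs vehicle controls.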

| SMILES | growth inhibition |
| --- | --- |
| O=c1[nH]n(Cc2ccccn2)c2ccc([N+](=O)[O-])cc12 | 0.95% (inactive) |
| CCOC(=O)CCCCCCC(=O)OCC | 1.95% (inactive) |
| O=C(O)CCC(=O)c1ccc2c3c1CCCC3CC2 (centres undefined) | 29% (inactive) |
| CCc1ccc(OC(C)=O)cc1 | -21.7% (inactive) |
| Cc1ccc(/C(O)=C/C(=O)C(=O)NN=C(c2ccccc2)c2ccccc2)cc1 | 4.85% (inactive) |
| CCCc1c(O)c(=O)c2c(OC)cc(OC)c3c4c(OC)cc(OC)c5c(=O)c(O)c(CCC)c(c1c23)c54 | 84.5% (active) |
| COc1ccc(C(O)Cc2ccccc2)cc1 (centres undefined) | -16.9% (inactive) |
| O=C(CC12C3C4C1C1C2C3C41CC(=O)NO)NO (centres undefined) | 11.9% (inactive) |
| Cc1ccc(S(=O)(=O)C2=c3nc4ccccc4cc3=C3C(=O)c4ccccc4C(=O)C32)cc1 (centres undefined) | -75.9% (inactive) |
| Oc1ccc(Cl)cc1-c1cc(-c2ccccc2)nc(=S)[nH]1 | -0.2% (inactive) |
| c1ccc(-c2cc(-c3cc(-c4ccccc4)n(-c4ccccc4)n3)nn2-c2ccccc2)cc1 | -2.55% (inactive) |
| CC1=C(C(=O)Nc2ccccc2C)C(c2ccccc2)C(C(=O)Nc2ccccc2C)=C(C)N1 | 6.3% (inactive) |
| O=C(/C=C/c1ccccc1)NC(=S)Nc1ccc(F)c([N+](=O)[O-])c1 | 12.7% (inactive) |
| NCCSSCCCCSSCCN | -43.2% (inactive) |
| Cc1c(-c2nc(N)nc(C3CC3)c2C)nc(N)nc1C1CC1 | -11.7% (inactive) |
| O=C1NC(N2CCCC(CO)C2)=N/C1=C\c1ccc(Cl)cc1 (centres undefined) | 23.6% (inactive) |
| CC(C)C(=O)C(F)(F)F | 6.45% (inactive) |
| COc1cc2c(cc1OC)-c1cc3cc(OC)c(OC)cc3c(C)[n+]1CC2 (tested in a mixture with another compound) | 19.4% (inactive) |
| O=C1NC(N2CCCCC2)=N/C1=C\c1ccco1 | 13.7% (inactive) |
| Cc1ccc(/C=C/c2ccc3ccccc3c2)cc1 | -14.6% (inactive) |

| SMILES | growth inhibition |
| --- | --- |
| CCCCCCCC/C=C/CCCCCCCC(=O)O | -16.8% (inactive) |
| CC(=O)Nc1ccc(O)c(C(=O)O)c1 | -6% (inactive) |
| CCCCCCCCCCN=C(N)CSSCC(N)=NCCCCCCCCCC | 92.8% (active) |
| O=[N+]([O-])c1ccccc1OC1OC(CO)C(O)C(O)C1O (centres undefined) | -33.8% (inactive) |
| Cc1ccc(S(=O)(=O)NNC(=O)c2cccnc2)cc1 | -27.8% (inactive) |
| COC1C=C(Br)C(=O)C(C)O1 (centres undefined) | -2.3% (inactive) |
| O=C(Nc1ccc(NC(=O)Nc2cc(C(F)(F)F)ccc2Oc2ccc(Cl)c(Cl)c2)cc1)Nc1cc(C(F)(F)F)ccc1Oc1ccc(Cl)c(Cl)c1 | -23.2% (inactive) |
| Clc1cccc[n+]1CCc1ccccc1 | -4.55% (inactive) |
| O=C(O)C12C3CCC(CC3)C1(C(=O)O)C1CCC2C1 (centres undefined) | -24.1% (inactive) |
| CN(C)CC(CN(C)C)C(=O)C(C)(C)C | -7.7% (inactive) |
| Cc1ccc(NC(=O)c2cc3cc(N=Nc4ccc(Br)cc4)ccc3oc2=O)cc1 | 23.1% (inactive) |
| O=C(NC(=S)Nc1cccc(Cl)c1)c1ccccc1 | -7.3% (inactive) |
| Oc1ccc(-c2csc(Nc3ccccn3)n2)cc1O | 97.2% (active) |
| CS(=O)(=O)N(CCC#N)c1ccc(C=O)cc1 | -8.1% (inactive) |
| N#CC1(C#N)CC1c1ccccc1 (centres undefined) | -6.1% (inactive) |
| c1ccc(N=C2N=c3ccccc3=C2c2c(Nc3ccccc3)[nH]c3ccccc23)cc1 | -27.1% (inactive) |
| COC(=O)CN(CC(=O)OC)C(C)=O | 2.7% (inactive) |
| CCCCC(=O)c1cc2ccccc2c2ccccc12 | -11.1% (inactive) |
| Cc1ccc(S(=O)(=O)NC2C(=O)c3ccccc3C(=O)C2n2ccnc2)cc1 (centres undefined) | 2.75% (inactive) |
| Cc1cn(CC(O)c2cc3ccccc3[nH]2)c(=O)[nH]c1=O (centres undefined) | 12.1% (inactive) |

— PubChem BioAssay (NCI)
